Only some compounds are listed: those with a hit (about 11% of all), similar ones and a draw of the others.
3T3 cytotox = kills NIH 3T3 cells. NIH 3T3 viability, CellTiter-Glo ATP luminescence, 48-72 h. Potency, µM (series often up to 96.7 µM), for the others: at the top dose activity change, negative = cytotoxicity, most hits filed as inhibitors. 94,000 tested, 4.3% active. AID 1345082; further: nearly all actives have a fitted effect of over 55% in size
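Cytotoxicity is measured as loss of cellular ATP: NIH 3T3 cells (400/well) are exposed to compound for 48 or 72 hr at 37 °C, then CellTiter-Glo luminescence is imaged after 10 min at room temperature.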
FLuc inh = blocks purified firefly luciferase enzyme activity. Potency, µM (doses to about 115 µM), actives largely listed as inhibitors. purified P. pyralis luciferase, luminescence, biochemical. P08659. 76,000 tested, 2.5% active; further: nearly all actives have a fitted effect of over 65% in size
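Luminescence read by CCD imager after adding enzyme (10nM final) to wells holding compound, titrated in qHTS. Substrates 10uM each D-luciferin and ATP; buffer 50mM Tris acetate pH 7.5, 10mM Mg acetate, Tween-20, BSA.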
HEK293 tox = kills HEK 293 cells; HEK 293 viability, ATP luminescence (CellTiter-Glo), 48-72 h; Potency, µM (top dose mostly 115 µM), inactives show at the highest dose activity change, negative = cytotoxicity, actives largely listed as inhibitors; AID 1345083; 94,000 tested, 6.6% active; further: nearly all actives have a fitted effect of over 60% in size
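Pintool-delivered compounds were incubated with HEK 293 cells (250 cells/well) at 37 degree Celsius for 48 or 72 hr. ATP-dependent luminescence (CellTiter-Glo) then reported remaining viable cells.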
hNpr1 antagonist = antagonists of human natriuretic peptide receptor Npr1; P16066; HEK293 hNpr1 GloSensor cGMP, ANP-stimulated luminescence; Potency, µM (titrated, usually from 46.3 µM), without a hit: top-dose activity change, negative = inhibition, actives largely listed as inhibitors; 76,000 tested, 1.6% active; calls by dose curve; further: nearly all actives have a fitted effect of over 60% in size
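HEK293 cells stably expressing human Npr1 and cGMP GloSensor pGS-40F, loaded 2 h with 2% GloSensor reagent, given compound 30 min at room temperature. Luminescence read before and 20 min after 0.1 nM hNppA.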
* marks the source's active call; other numbers are inactive results; i = inactive; u = inconclusive; x = no result shown; [ ] = another dose, or the depositor's remark. Unless noted, the call rests on the fitted dose curve; in most records, active means well fitted curve in the direction sought with a large enough effect; inconclusive means small, poorly fitted or top-dose-only effect, or another doubt; inactive means no such curve, though single readings can be large; an effect the other way counts as inactive or inconclusive. On the % scale 0 is the no-effect control and ±100 the full control effect; potency means the concentration at half of the fitted maximal effect.

SMILES | 3T3 cytotox | FLuc inh | HEK293 tox | hNpr1 antagonist
O=C(NCc1cccc(F)c1)c1cnc2c(c1)N(Cc1ccccc1)CCC2 | u | i | u | -3.6%[70.6 µM]
CN(C)Cc1ccc2c(c1)c(OC(C)(C)C(=O)NC1CC1)nn2Cc1ccccc1 | u | i | -23.4%[172 µM] | 3.6%[70.6 µM]
Cc1nn2c(c1-c1ccccc1C(C)C)N(C(=O)COc1ccccc1C(N)=O)CCC2 | u | i | 70.8µM* | -10.0%[70.6 µM]
CC(=O)N1CCN(c2ncccc2-c2cc(-c3ccccc3)nc3c(C)noc23)CC1 | u | i | -23.6%[172 µM] | 1.8%[70.6 µM]
CCCN(CC1CC1)C(=O)c1ccc2c(c1)C(O)CCCCCN2CCOC (stereo not drawn) | u | i | 79.4µM* | -9.7%
COc1cccc(Nc2cnc3ccc(-c4ccc(OC)c(OC)c4)nn23)c1 | 22.4µM* | i | 56.2µM* | -12.2%[70.6 µM]
Cc1nc(C)c(C(=O)N2CC(Oc3ccc(-c4nc(-c5ccccc5)no4)cc3)C2)s1 | -14.1% | 12.6µM* | u | -8.3%
Cc1cccc(OCC(=O)N2CCCN(c3cc(-c4ccc(Cl)cc4)[nH]n3)CC2)c1 | 25.1µM* | i | u | u
CC(=O)N(C1CCOCC1)C1CCN(S(=O)(=O)c2cc(F)ccc2C)CC1 | -10.9% | i | u | -10.0%
O=C(Cc1ccccc1)N1CCC(Oc2cccc(F)c2)C1 (stereo not drawn) | u | i | u | 0.4%
CC(C)N1CCN(C(=O)C2CCN(c3cnn(Cc4ccccc4)c(=O)c3)C2)CC1 (stereo not drawn) | -25.4% | x | -9.1% | x
O=C(Nc1cnc(-c2cccc(Cl)c2)nc1)C1CCCO1 (stereo not drawn) | -25.6% | 2.82µM* | u | u
Cc1nn(-c2ccccc2)c2c1C(C1CC1)N(CC1CN(C(=O)NC(C)C)C1)C2=O (stereo not drawn) | -28.5% | x | u | x
CCOc1cccc2c1OC[C@@H]1CN(CCOC)C(=O)CCN(C(=O)c3cccc(OC)c3)[C@H]21 | -29.1% | x | u | x
Cc1ccccc1NC(=O)N1c2ccccc2CC1c1noc(C2CCOCC2)n1 (stereo not drawn) | -19.1% | i | -13.2% | 1.1%
CC(C)C[C@H](CO)NC(=O)C[C@@H]1c2nc(-c3cccnc3)sc2C[C@@H]2[C@](C)(CO)[C@H](O)CC[C@]21C | u | i | 3.1% | -3.5%
CC(C)(C)C(=O)N1CCN(C(=O)c2nc3cccnc3n(Cc3ccccc3)c2=O)CC1 | -6.6% | x | -12.4% | x
COc1cccc(-c2cc(C3CCN(C(=O)Nc4ccc(OC)c(OC)c4)CC3)[nH]n2)c1 | u | u | u | -11.8%
O=C(NCCN1CCOCC1)c1cn2cc(-c3cccnc3)sc2n1 | -18.3% | x | -3.5% | x
Cc1ccc(NC(=O)c2ccc3oc(-c4cccnc4)nc3c2)cc1 | -37.5%[138 µM] | x | -15.7%[172 µM] | x
NC(=O)CN1CCCC(c2nc(-c3ccc4nc[nH]c4c3)no2)C1 (stereo not drawn) | -20.1% | i | i | 1.0%
Cc1noc2c(-c3cccnc3NC3CCN(C)CC3)cc(-c3ccccc3)nc12 | 31.6µM* | i | 63.1µM* | 2.4%[70.6 µM]
Cc1ccsc1CN1CCC(Oc2cc(Cl)ccc2C(=O)N2CCCCC2)CC1 | u | i | 44.7µM* | 1.3%
Cn1nc(C(=O)N2CCC(Oc3ccc(-c4noc(C5CC5)n4)cc3)C2)c2ccccc21 (stereo not drawn) | u | i | u | u
COCCn1cnc2ccc(-c3ccc4c(ccn4C)c3)nc2c1=O | 44.7µM* | u | u | -6.5%[70.6 µM]
SMILES | 3T3 cytotox | FLuc inh | HEK293 tox | hNpr1 antagonist
COCc1ccc2c(c1)c(OC(C)(C)C(=O)N1CCOCC1)nn2Cc1cccnc1 | 31.6µM* | i | -9.5%[172 µM] | 2.1%[70.6 µM]
O=C1COC[C@H]([C@H](O)c2ccc(NC(=O)c3ccc(C(F)(F)F)cc3)cc2)N1 | -19.9%[174 µM] | u | u | -2.4%[70.6 µM]
C#CCNC(=O)[C@@H]1Cc2cn(Cc3cc(C)on3)c3cccc(c23)[C@H](CC(C)C)N1 | u | i | u | 7.8%[70.6 µM]
Cc1nn(-c2ccccc2)c2c1C(C)N(CC1CN(Cc3cccc(C(F)(F)F)c3)C1)C2=O (stereo not drawn) | u | x | 28.2µM* | x
COc1ccc(F)cc1-c1ccc(CN2CCC(NC(=O)Nc3ccc(C)c(F)c3)C2)cc1 (stereo not drawn) | 15.8µM* | x | 25.1µM* | x
CC1(CNc2ccccc2)COc2ccc(C(=O)NCCc3ccccc3)cc2N1 (stereo not drawn) | 28.2µM* | u | u | -0.1%[70.6 µM]
Cn1ccc2c(C(=O)NCCc3ccccn3)nc(-c3cccc(N4CCOCC4)c3)cc21 | u | i | u | 0.7%
CC(C)N1C[C@@H]2C[C@H]1C(=O)N(Cc1cccnc1)c1ccccc1O2 | u | i | -12.2%[172 µM] | 0.3%[70.6 µM]
O=C(Cc1ccc(F)cc1)N1CCCN(CCc2ccccc2)c2ccccc21 | 35.5µM* | x | u | x
O=C(Cc1ccsc1)N1CC(Oc2ccccc2-c2nc(-c3ccccc3)no2)C1 | 35.5µM* | u | u | -1.0%
O=C(Nc1cccc(-c2ccco2)c1)C1CCN(C(=O)NCc2ccco2)CC1 | u | i | u | -1.9%
Cc1cnc(-c2ccccc2)n1CCNC(=O)c1cccn1C | -15.7% | i | -0.9% | 2.8%
O=C(Nc1cnc(-c2ccc(F)cc2)nc1)c1ccco1 | -15.4% | 3.55µM* | u | -20.3%
Cc1cccc(C)c1-c1nc(C(=O)NCCc2ccc(Cl)cc2)n2ccccc12 | -27.3% | i | 50.1µM* | -4.6%
c1ccc(CNC[C@H]2Cn3c(-c4ccccc4)cnc3CO2)cc1 | -34.6%[174 µM] | i | u | -13.3%[70.6 µM]
CCN(CC)Cc1cnc2c(C(=O)Nc3cccc(OC)c3)cnn2c1 | -17.4% | i | -20.0% | -0.4%
COc1ccccc1-c1ccc(CN2CCCCC2C(=O)NCc2ccccc2Cl)cc1 (stereo not drawn) | 28.2µM* | x | u | x
COc1ccc(C(=O)N2CCC3(CC2)OC(=O)N(Cc2ccccc2F)C3(C)c2ccccc2)cc1 (stereo not drawn) | 35.5µM* | i | 44.7µM* | 1.6%
Cc1ccc(-c2noc([C@@H]3Cc4nc[nH]c4CN3C(=O)Nc3ccc(Cl)cc3)n2)cc1 | u | 39.8µM* | u | u
CC(C)CNC(=O)c1cc2n(n1)CC(c1ccc3c(c1)OCO3)OC2 (stereo not drawn) | 39.8µM* | i | 44.7µM* | -3.2%
O=C(NCc1cccc(F)c1)c1nc2c(o1)CCN(CC1CCCC1)CC2 | u | i | -29.9%[172 µM] | -5.4%[70.6 µM]
O=C1CC2(CCN(C(=O)C3CCN([S+](=O)([O-])c4cccs4)CC3)CC2)Oc2ccccc2N1 | u | x | 28.2µM* | x
